Mdm2-MdmX inh: disrupts the human Mdm2-MdmX interaction | O15151+Q00987 | SaOS-2 split-luciferase Mdm2/MdmX complementation, luminescence | inhibition, % at 8 µM | hit rate 3% among 330,000;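 active = inhibition of at least 50% at 8 µM in the primary screen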
Target sequence (O15151 whole entry, looked up): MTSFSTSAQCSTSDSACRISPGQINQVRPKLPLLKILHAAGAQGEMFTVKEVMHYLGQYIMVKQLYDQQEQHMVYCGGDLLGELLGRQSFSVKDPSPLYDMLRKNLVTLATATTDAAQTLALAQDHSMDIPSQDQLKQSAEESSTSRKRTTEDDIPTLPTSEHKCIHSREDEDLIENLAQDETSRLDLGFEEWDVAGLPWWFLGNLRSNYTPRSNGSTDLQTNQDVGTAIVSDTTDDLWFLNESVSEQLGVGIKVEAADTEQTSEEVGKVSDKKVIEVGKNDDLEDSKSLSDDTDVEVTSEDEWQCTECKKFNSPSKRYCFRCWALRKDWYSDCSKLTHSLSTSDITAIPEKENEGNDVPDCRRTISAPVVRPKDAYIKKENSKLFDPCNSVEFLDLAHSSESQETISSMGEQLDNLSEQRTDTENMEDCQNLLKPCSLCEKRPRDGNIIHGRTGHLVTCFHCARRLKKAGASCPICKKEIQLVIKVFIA
Target sequence (Q00987 whole entry, looked up): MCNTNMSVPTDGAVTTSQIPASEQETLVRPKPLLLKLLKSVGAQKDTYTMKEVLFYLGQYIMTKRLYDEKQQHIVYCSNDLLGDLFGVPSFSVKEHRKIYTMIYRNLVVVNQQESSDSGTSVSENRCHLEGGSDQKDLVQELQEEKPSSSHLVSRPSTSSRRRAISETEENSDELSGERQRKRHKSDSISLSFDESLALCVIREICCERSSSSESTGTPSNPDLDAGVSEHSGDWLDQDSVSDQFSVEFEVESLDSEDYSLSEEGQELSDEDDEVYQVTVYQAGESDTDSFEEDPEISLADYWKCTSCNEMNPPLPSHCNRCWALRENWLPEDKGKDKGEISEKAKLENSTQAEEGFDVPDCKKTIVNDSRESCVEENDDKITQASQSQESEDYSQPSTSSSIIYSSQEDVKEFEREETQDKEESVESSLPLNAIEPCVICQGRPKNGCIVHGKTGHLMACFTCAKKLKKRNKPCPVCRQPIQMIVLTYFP
tim23-1 inh: inhibits growth of tim23-1 mutant yeast | S. cerevisiae tim23-1 growth, BacTiter-Glo luminescence, 24 h | inhibition, % at 20 µM | hit rate 1.3% among 330,000;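 active = growth inhibition of the mutant yeast at or above 50%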;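 also: temperature-sensitive mutant grown at 25 °C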
tim10-1 inh: inhibits growth of tim10-1 mutant yeast; inhibition, % at 20 µM; S. cerevisiae tim10-1 ts strain growth, BacTiter-Glo, 24 h; AID 463190; hit rate 2.2% among 330,000;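 active = inhibition of at least 40%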;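 also: mutant grown at 25 °C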
MPTP inh: blocks calcium-induced mitochondrial swelling. hit rate 1.4% among 360,000. inhibition, % at 10 µM. isolated mouse mitochondria, Ca2+ swelling absorbance, 30 min;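 active = inhibition of 50% or more, scaled per plate between neutral and stimulator controls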
TIM10 inh: TIM10 yeast growth inhibition; S. cerevisiae TIM10 strain growth, BacTiter-Glo luminescence, 24 h; inhibition, % at 10 µM; hit rate 1.4% among 330,000;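 active = inhibition of 40% or more at the single tested concentration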;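 also: wild-type TIM10 isogenic control strain grown at permissive 25 °C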
MPTP counter: Rhodamine 123 counter-screen of mitochondrial pore hits. shares compounds with MPTP inh. hit rate 78% among 5,000. isolated mitochondria, membrane potential, Rhodamine 123 fluorescence. inhibition, % at 10 µM. AID 624504; in the data active = inhibition above about 22%
MPTP abs DR: dose response confirmation of mitochondrial permeability transition pore inhibitors. shares compounds with MPTP inh. isolated mitochondria swelling, absorbance. IC50, µM. hit rate 58% among 780. AID 651561; in the data active = IC50 below about 20 µM
MPTP cs DR: counter-screen for mitochondrial permeability transition pore inhibitors, dose response | shares compounds with MPTP inh | isolated mitochondria counterscreen, fluorescence read-out | IC50, µM | hit rate 49% among 780 | AID 651564; in the data active = IC50 below about 80 µM
Of the large screens only hits and unclear results are named; the others gave an inactive call (follow-up assays come after a bar, where shown). The list is not random: actives were taken first. Their share in the collection is about 6.3%.

CCOc1cc(/C=N/NC(=O)c2nnn(-c3nonc3N)c2C)ccc1OCc1ccc(C)cc1	none (no result: Mdm2-MdmX inh, tim23-1 inh, tim10-1 inh, TIM10 inh)
c1ccc2c(c1)NC(c1ccncc1)n1c-2nc2ccccc21 (configuration not stated)	none
CCS(=O)(=O)N1CCC(C(=O)NCCCN2CCC(Cc3ccccc3)CC2)CC1	none
CCC(C)NS(=O)(=O)c1ccc(S(=O)(=O)N2CC=C(c3ccc(F)cc3)CC2)cc1 (configuration not stated)	MPTP inh 66 | MPTP counter 56
CC12CCC(C(=NO)C1=O)C2(C)C (configuration not stated)	none (no result: Mdm2-MdmX inh, tim23-1 inh, tim10-1 inh, TIM10 inh)
COc1ccc([C@H]2CN(c3ccc(OC)cc3)C(=O)[C@@H]2CC(=O)Nc2ccccc2)cc1	none (no result: Mdm2-MdmX inh, tim23-1 inh, tim10-1 inh, TIM10 inh)
O=C(Nc1ccc(F)cc1)Nc1ccc(S(=O)(=O)N2CCCC2)cc1	MPTP inh 83 | MPTP counter 100
Cc1ccc2sc(N3CCN(C(=O)c4ccc([N+](=O)[O-])o4)CC3)nc2c1C	none
CC1(C)SC(=S)N(NC(=O)Nc2cccc3ccccc23)C1N(O)C(=O)Nc1ccccc1 (configuration not stated)	MPTP inh 94.9 | MPTP counter 73.7
COc1cc2c(cc1OCc1ccccc1)/C(=C/C(=O)OCc1ccccc1)OC2	none (no result: Mdm2-MdmX inh, tim23-1 inh, tim10-1 inh, TIM10 inh)
OC(c1cccc(Cl)c1)c1nc(/C=C/c2ccccc2)cs1 (configuration not stated)	none (no result: Mdm2-MdmX inh, tim23-1 inh, tim10-1 inh, TIM10 inh)
O=[N+]([O-])c1cc(Br)c(O)c(C=Nc2ccc(N3CCOCC3)cc2)c1	none
O=[N+]([O-])c1ccc(NC(=S)NCc2ccncc2)cc1	none
CN(CCO)c1c2c(nc3cc(-c4cccc(F)c4)nn13)CCCC2	none
Cc1ccc(C)c(S(=O)(=O)C(C#N)c2nc3ccccc3nc2N2CC(C)OC(C)C2)c1 (configuration not stated)	MPTP inh 78 | MPTP counter 76
COc1cc(OC)cc(C(=O)N2CCN(Cc3ccccc3C(F)(F)F)CC2)c1	none
Nc1nc2ccccc2n1S(=O)(=O)c1ccccc1	none (no result: Mdm2-MdmX inh, tim23-1 inh, tim10-1 inh, TIM10 inh)
Fc1cccc2sc(Nc3nnc(-c4ccccc4)o3)nc12	MPTP inh 76 | MPTP counter 76
CCOc1cc(C)cc2oc(=O)cc(-c3ccccc3)c12	none
O=C(CSc1ccc([N+](=O)[O-])cc1)Nc1cccc(S(=O)(=O)Nc2ccccc2F)c1	MPTP inh 87 | MPTP counter 68
O=C(Nc1ccc([N+](=O)[O-])cc1)C(c1ccccc1)c1ccccc1	MPTP inh 82 (no result: Mdm2-MdmX inh, tim23-1 inh, tim10-1 inh, TIM10 inh) | MPTP counter 108
CSc1nc2c(c(=O)[nH]c(=O)n2C)n1Cc1ccc(Cl)cc1	none
NCCCn1c(C(=O)c2ccc(Cl)cc2)c2ccc(C(F)(F)F)cc2[n+]1[O-]	MPTP inh 65 | MPTP counter inactive | MPTP abs DR 8.7 | MPTP cs DR inactive
Cc1ccc(NC(=O)Nc2nnc(CSCCOc3ccc(Cl)cc3)s2)cc1	MPTP inh 60.3 | MPTP counter inactive | MPTP abs DR inactive | MPTP cs DR <2.5
O=C(Nc1cccc(C(F)(F)F)c1)c1cc2c(=O)c3ccccc3oc2nc1C(F)(F)F	MPTP inh 74.7 | MPTP counter 53.4
CC(Nc1ncnc2sccc12)c1ccccc1 (configuration not stated)	MPTP inh 84 | MPTP counter 80
C#CCN(C(=O)C1CCC(=O)N(CCc2cccc(F)c2)C1)C1CCCCC1 (configuration not stated)	none (no result: Mdm2-MdmX inh, tim23-1 inh, tim10-1 inh, TIM10 inh)
Cn1cc(NC(=O)Nc2ccc(C(F)(F)F)cc2)c(C(F)(F)F)n1	MPTP inh 66 | MPTP counter 86
COC(=O)C1=C(C(=O)OC)C2C=CC1C1C(OC(C)=O)C(OC(C)=O)C21 (configuration not stated)	none (no result: Mdm2-MdmX inh, tim23-1 inh, tim10-1 inh, TIM10 inh)
Cc1ccc(C(CNS(=O)(=O)c2ccc(Br)cc2)N2CCN(C)CC2)cc1 (configuration not stated)	MPTP inh 78 | MPTP counter inactive | MPTP abs DR 13 | MPTP cs DR inactive
O=C(C[C@H]1C[C@H](C(=O)N2CCOCC2)[C@@]2(CCC3CCCC3)c3[nH]c4cc(-c5ccco5)ccc4c3CCN2C1=O)NCCN1CCOCC1	none
CCCCOCCCNc1ncnc2c1[nH]c1ccccc12	MPTP inh 92 | MPTP counter 93
COC(=O)c1ccc(N2CCN(S(=O)(=O)c3ccc(C)cc3)CC2)c([N+](=O)[O-])c1	MPTP inh 56 | MPTP counter 65
O=C(Nc1cccc(F)c1)C1CCCCC1	none
COc1ccc(C(O)c2nc(-c3ccccc3)cs2)cc1 (configuration not stated)	none (no result: Mdm2-MdmX inh, tim23-1 inh, tim10-1 inh, TIM10 inh)
COCCNC(=S)Nc1ccc(Cl)c(Cl)c1	none
CC1(C)Cc2ccccc2-c2nc(-c3ccccc3)oc(=O)c21	MPTP inh 69.5 | MPTP counter inactive | MPTP abs DR 7.57 | MPTP cs DR inactive
O=C(NCc1ccccc1)C(c1cccc2ccccc12)n1c(=O)c(-c2ccccc2)nc2ccccc21 (configuration not stated)	none (no result: Mdm2-MdmX inh, tim23-1 inh, tim10-1 inh, TIM10 inh)
O=C(Nc1ccccc1)Nc1ccc2snnc2c1	MPTP inh 101 | MPTP counter 92
Cc1occc1-c1nnc(SCC(=O)Nc2nc(C(C)(C)C)cs2)o1	MPTP inh 94 | MPTP counter 90
CCN(CC)c1ccc(C(=C2C=CC(=[N+](CC)CC)C=C2)c2ccc(N(CC)CC)cc2)cc1	MPTP inh 137 (no result: Mdm2-MdmX inh, tim23-1 inh, tim10-1 inh, TIM10 inh) | MPTP counter 74
Cc1cc(NC(=O)Nc2cccc(Cl)c2)n(-c2ccccc2)n1	MPTP inh 57.5 | MPTP counter 86.5
O=[N+]([O-])c1ccc(N/N=C\c2ccccc2OCc2ccccc2)cc1	MPTP inh 97 | MPTP counter 76
C/C(=N/NS(=O)(=O)c1ccc(Cl)cc1)c1cccc(O)c1	none
O=C(Nc1cccc(S(=O)(=O)N2CCCCCC2)c1)c1ccc(Cl)nc1	none
O=C(CSc1ncnc2c1cnn2-c1ccccc1)Nc1ccc2c(c1)OCO2	MPTP inh 67 | MPTP counter inactive | MPTP abs DR 5.2 | MPTP cs DR 6.4
FC(F)(F)c1nnc(-c2ccccc2)nc1N1CCCC1	none
Cc1ccccc1NC(=O)Nc1nc(C(N)c2ccccc2)cs1 (configuration not stated)	none (no result: Mdm2-MdmX inh, tim23-1 inh, tim10-1 inh, TIM10 inh)
COc1cccc(C(C)NC(=O)Nc2cccc(C(F)(F)F)c2)c1 (configuration not stated)	MPTP inh 96 | MPTP counter 102
COc1ccc(NC(=S)NCc2cccnc2)cc1	none
CN(C)CCCN(C(=O)COc1ccc(Cl)cc1)c1nc2cc3c(cc2s1)OCCO3	MPTP inh 87 | MPTP counter inactive | MPTP abs DR 4.3 | MPTP cs DR 74
COc1ccc(OC(C)C(=O)Nc2ccc([N+](=O)[O-])cc2)cc1 (configuration not stated)	none

Bioassay records as filed in PubChem BioAssay.
